# Data taken from PubChem BioAssay (EPA / NIEHS).
# Activity calls are given as the source filed them. How the source made its calls: active means hit-call score of the fitted dose curve at least 0.9, where 1 is the maximum; inactive means score below 0.9.
# Tests used:
# [1] = molecular target: CCAAT/enhancer-binding protein beta (Homo sapiens) (UniProt P17676); test: ATG_C_EBP_CIS: Attagene CIS-FACTORIAL HepG2 Assay for human CCAAT/Enhancer Binding Protein (C/EBP) beta (AID 2282927); conditions: HepG2 Attagene cis-factorial transcription factor reporter; actives raise or lower the signal
# Chain of CCAAT/enhancer-binding protein beta (Homo sapiens) (P17676 whole entry, looked up, the tested form may be a part): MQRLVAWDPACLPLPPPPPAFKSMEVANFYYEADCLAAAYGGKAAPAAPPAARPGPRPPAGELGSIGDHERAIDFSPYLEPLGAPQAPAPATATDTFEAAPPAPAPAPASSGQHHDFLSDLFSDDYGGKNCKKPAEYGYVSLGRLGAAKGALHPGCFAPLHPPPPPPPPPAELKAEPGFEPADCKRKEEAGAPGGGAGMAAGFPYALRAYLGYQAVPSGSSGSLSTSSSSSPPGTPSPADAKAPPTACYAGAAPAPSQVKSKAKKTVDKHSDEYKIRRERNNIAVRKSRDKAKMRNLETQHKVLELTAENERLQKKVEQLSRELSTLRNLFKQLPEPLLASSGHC
# How it was run: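 Chemical-treated HepG2 cells (24 h) bearing cis-regulated reporter constructs were processed for total RNA, then reverse transcription, PCR amplification, fluorescent primer extension and fragment analysis; gain- and loss-of-signal were fitted against DMSO.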
# [2] = ATG_CMV_CIS: Attagene CIS-FACTORIAL HepG2 Assay for human CMV (Internal Marker) (AID 2282928); conditions: HepG2 CMV promoter reporter, transcription factor profiling; actives raise or lower the signal;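 further: endpoint acts as a background internal control marker rather than a target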
# How it was run: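 24 h chemical treatment, HepG2 with transient multi-reporter transfection; RNA → oligo(dT) RT → PCR → 6-FAM extension → HpaI digest → CE fluorescence. Bidirectional fit, DMSO negative control.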
# [3] = ATG_DR4_LXR_CIS: Attagene CIS-FACTORIAL HepG2 Assay for human Liver X Receptor (LXR), DR4 submotif (AID 2282929); conditions: HepG2 Attagene DR4 cis-reporter, mRNA transcription; AC50: actives raise or lower the signal unless noted; outcome: actives raise or lower the signal unless noted
# How it was run: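 Measures endogenous transcription factor activity via a DR4-driven reporter transcript in human HepG2 cells. Compounds incubated 24 h; mRNA quantified by RT-PCR and capillary electrophoresis, analysed as gain or loss of signal versus DMSO.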
# [4] = ATG_AP_1_CIS: Attagene CIS-FACTORIAL HepG2 Assay for human Activator Protein 1 (AP-1) (AID 2282931); conditions: HepG2 Attagene cis-factorial AP-1 reporter mRNA; actives raise or lower the signal
# How it was run: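 Bidirectional concentration-response fitting against DMSO controls. Underlying signal: reporter mRNA from cis-promoter constructs in transiently transfected HepG2, measured after 24 h by RT-PCR and capillary electrophoresis.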
# [5] = ATG_AP_2_CIS: Attagene CIS-FACTORIAL HepG2 Assay for human Activator Protein 2 (AP-2) (AID 2282932); conditions: HepG2 AP-2 cis-reporter, Attagene transcription factor profiling; AC50: actives raise or lower the signal unless noted; outcome: actives raise or lower the signal unless noted
# How it was run: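 Cells (HepG2) transfected with promoter-driven reporter constructs, treated 24 h. Total RNA reverse-transcribed, reporter cDNA PCR-amplified, FAM-labelled by primer extension, digested, resolved by capillary electrophoresis. Activity fitted both directions versus DMSO.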
# [6] = ATG_BRE_CIS: Attagene CIS-FACTORIAL HepG2 Assay for human Bone Morphogenetic Protein (BMP) Response Element (BRE) (AID 2282933); conditions: HepG2 BMP response element reporter, Attagene transcription factor profiling; actives raise or lower the signal
# How it was run: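 After a 24 h chemical treatment, transiently transfected HepG2 cells were lysed for RNA; reporter transcripts were quantified by fluorescent RT-PCR and capillary electrophoresis, normalised to DMSO.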
# [7] = molecular target: Retinoic acid receptor alpha (Homo sapiens) (UniProt P10276); test: ATG_DR5_RAR_CIS: Attagene CIS-FACTORIAL HepG2 Assay for human Retinoic Acid Receptor Alpha (RARE), DR5 submotif (AID 2282934); conditions: HepG2 Attagene cis-factorial RARE DR5 reporter, mRNA; actives raise or lower the signal
# Chain of Retinoic acid receptor alpha (Homo sapiens) (P10276 whole entry, looked up): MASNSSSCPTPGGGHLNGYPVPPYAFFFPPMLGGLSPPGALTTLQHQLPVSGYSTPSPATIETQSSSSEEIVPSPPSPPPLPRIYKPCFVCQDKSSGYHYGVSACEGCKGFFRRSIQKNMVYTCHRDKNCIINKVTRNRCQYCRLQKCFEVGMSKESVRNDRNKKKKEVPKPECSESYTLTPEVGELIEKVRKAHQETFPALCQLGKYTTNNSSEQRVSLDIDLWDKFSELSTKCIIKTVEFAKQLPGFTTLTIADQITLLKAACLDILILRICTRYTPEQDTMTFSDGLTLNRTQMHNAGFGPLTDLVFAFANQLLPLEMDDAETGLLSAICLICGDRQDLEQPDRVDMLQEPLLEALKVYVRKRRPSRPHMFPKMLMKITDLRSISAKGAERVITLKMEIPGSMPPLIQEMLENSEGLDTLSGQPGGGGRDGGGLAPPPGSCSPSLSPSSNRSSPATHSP
# How it was run: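 Transfected HepG2 reporter cells are exposed to chemicals for 24 h. Then RNA is extracted and the DR5 element reporter transcript is measured by RT-PCR and capillary electrophoresis, with bidirectional curve fitting relative to DMSO.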
# [8] = ATG_E_Box_CIS: Attagene CIS-FACTORIAL HepG2 Assay for human Enhancer Box (E-box) (AID 2282936); conditions: HepG2 E-box cis-reporter transcription, actives raise or lower the signal
# How it was run: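 Endogenous transcription factor activity was sensed in human HepG2 liver cells through transfected cis-promoter reporter units. After 24 h of dosing, total RNA was reverse-transcribed and reporter cDNA resolved by capillary electrophoresis.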
# [9] = ATG_M_61_CIS: Attagene CIS-FACTORIAL HepG2 Assay for M61 Transcription Factor (Internal Marker) (AID 2282937); conditions: HepG2 Attagene CIS-FACTORIAL M61 internal marker reporter; actives raise or lower the signal
# How it was run: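 Fluorescence from labelled cDNA fragments, separated by capillary electrophoresis, quantifies reporter induction. HepG2 cells bearing transiently transfected cis-promoter MRTUs were incubated with test chemical for 24 h; DMSO defined baseline for gain/loss fitting.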
# [10] = ATG_EGR_CIS: Attagene CIS-FACTORIAL HepG2 Assay for human Early Growth Response 1 (EGR1) (AID 2282938); conditions: HepG2 Attagene CIS-FACTORIAL EGR reporter mRNA; actives raise or lower the signal
# How it was run: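 Cell-based multiplex transcription assay: HepG2 carrying transfected cis-element reporter units, 24 h chemical treatment. Fluorescence from capillary electrophoresis of RT-PCR products gives mRNA levels; fitting is bidirectional relative to DMSO.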
# [11] = ATG_M_19_CIS: Attagene CIS-FACTORIAL HepG2 Assay for M19 Transcription Factor (Internal Marker) (AID 2282939); conditions: HepG2 Attagene CIS-FACTORIAL M19 internal marker reporter; actives raise or lower the signal
# How it was run: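 In this multiplexed cell assay, transiently transfected HepG2 reporter units report endogenous transcription-factor activity; after 24 hours of treatment, labelled reporter cDNA fragments are quantified by capillary electrophoresis and fitted bidirectionally against DMSO.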
# [12] = ATG_ERE_CIS: Attagene CIS-FACTORIAL HepG2 Assay for Estrogen Response Element (ERE) (AID 2282940); conditions: HepG2 ERE cis-reporter, Attagene RNA transcript; actives raise or lower the signal
# How it was run: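 Measuring endogenous transcription factor output, the assay doses transfected HepG2 cells for 24 hours and quantifies reporter transcripts by fluorescent RT-PCR and capillary electrophoresis, with DMSO as baseline.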
# [13] = ATG_Ets_CIS: Attagene CIS-FACTORIAL HepG2 Assay for human Erythroblast Transformation Specific (ETS) (AID 2282941); conditions: HepG2 ETS cis-reporter transcription; AC50: actives raise or lower the signal unless noted; outcome: actives raise or lower the signal unless noted
# How it was run: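 Cis-regulated reporter mRNA induction in HepG2 (transient transfection), 24 h exposure, RT-PCR plus capillary electrophoresis detection; DMSO serves as negative control and baseline.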
# [14] = molecular target: Hepatocyte nuclear factor 3-beta (Homo sapiens) (UniProt Q9Y261); test: ATG_FoxA2_CIS: Attagene CIS-FACTORIAL HepG2 Assay for human Forkhead box A2 (FOXA2) (AID 2282942); conditions: HepG2 cis-reporter transcription factor activity, 24 h; actives raise or lower the signal
# Chain of Hepatocyte nuclear factor 3-beta (Homo sapiens) (Q9Y261 whole entry, looked up): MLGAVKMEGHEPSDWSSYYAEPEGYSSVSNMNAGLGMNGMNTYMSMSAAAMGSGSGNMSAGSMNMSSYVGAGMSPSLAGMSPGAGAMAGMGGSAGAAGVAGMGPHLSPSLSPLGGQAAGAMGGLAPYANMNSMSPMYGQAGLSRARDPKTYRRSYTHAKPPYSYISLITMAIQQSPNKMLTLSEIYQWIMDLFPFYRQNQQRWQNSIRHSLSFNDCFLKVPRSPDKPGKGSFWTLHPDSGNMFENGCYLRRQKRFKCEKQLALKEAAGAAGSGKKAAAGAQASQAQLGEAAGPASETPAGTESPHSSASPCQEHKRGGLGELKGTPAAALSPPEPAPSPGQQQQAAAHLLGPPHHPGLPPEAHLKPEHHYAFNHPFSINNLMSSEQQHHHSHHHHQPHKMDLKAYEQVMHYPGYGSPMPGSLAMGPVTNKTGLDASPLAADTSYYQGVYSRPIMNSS
# How it was run: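 In transiently transfected human HepG2 cells, promoter-driven reporter mRNA levels after 24 h chemical exposure are determined via RT-PCR with capillary electrophoresis. DMSO serves as baseline for bidirectional fitting.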
# [15] = ATG_GATA_CIS: Attagene CIS-FACTORIAL HepG2 Assay for human GATA Binding Protein (AID 2282944); conditions: HepG2 GATA cis-element reporter, Attagene multiplex mRNA; actives raise or lower the signal
# How it was run: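 Measures endogenous transcription factor-driven reporter mRNA in HepG2 cells transiently carrying cis-regulated constructs. 24 h dosing; RNA via oligo(dT) reverse transcription, PCR, HpaI digestion, capillary electrophoresis; fitted relative to DMSO.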
# [16] = ATG_GLI_CIS: Attagene CIS-FACTORIAL HepG2 Assay for human Zinc Finger Protein GLI1 (AID 2282945); conditions: HepG2, Attagene cis-factorial reporter mRNA, GLI element; actives raise or lower the signal
# How it was run: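 HepG2 cells transiently transfected with cis-promoter multiplexed reporter units report endogenous transcription factor activity. After 24 h chemical exposure, reporter mRNA was quantified by RT-PCR, 6-FAM labelling, HpaI digestion and capillary electrophoresis, with bidirectional fitting against DMSO.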
# [17] = molecular target: Bile acid receptor (Homo sapiens) (UniProt Q96RI1); test: ATG_IR1_CIS: Attagene CIS-FACTORIAL HepG2 Assay for human Nuclear Receptor Subfamily 1 Group H Member 4 (NR1H4), IR1 submotif (AID 2282946); conditions: IR1 reporter transcription, actives raise or lower the signal
# Chain of Bile acid receptor (Homo sapiens) (Q96RI1 whole entry, looked up): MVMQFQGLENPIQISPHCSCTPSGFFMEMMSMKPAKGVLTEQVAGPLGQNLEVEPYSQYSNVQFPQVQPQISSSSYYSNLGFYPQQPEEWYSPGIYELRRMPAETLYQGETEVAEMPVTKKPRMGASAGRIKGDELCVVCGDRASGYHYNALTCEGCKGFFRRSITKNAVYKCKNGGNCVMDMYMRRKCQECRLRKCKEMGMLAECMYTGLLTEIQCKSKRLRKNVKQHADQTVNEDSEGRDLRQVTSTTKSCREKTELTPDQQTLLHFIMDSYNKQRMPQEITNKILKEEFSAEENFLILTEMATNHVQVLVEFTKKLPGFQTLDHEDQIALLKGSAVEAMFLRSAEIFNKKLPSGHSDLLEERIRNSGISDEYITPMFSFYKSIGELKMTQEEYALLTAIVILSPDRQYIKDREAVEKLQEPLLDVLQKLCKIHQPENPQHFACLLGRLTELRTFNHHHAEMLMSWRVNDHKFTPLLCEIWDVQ
# How it was run: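 Readout: reporter transcript levels by RT-PCR with fluorescent capillary electrophoresis, from HepG2 cells transiently transfected with multiplexed cis-regulated reporters and dosed 24 h. Gain- or loss-of-signal fitted versus DMSO negative control.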
# [18] = molecular target: Transcription factor E2F1 (Homo sapiens) (UniProt Q01094); test: ATG_E2F_CIS: Attagene CIS-FACTORIAL HepG2 Assay for human E2F Transcription Factor 1 (AID 2282935); conditions: HepG2 Attagene cis-reporter, E2F reporter RNA transcripts; actives raise or lower the signal
# Chain of Transcription factor E2F1 (Homo sapiens) (Q01094 whole entry, looked up): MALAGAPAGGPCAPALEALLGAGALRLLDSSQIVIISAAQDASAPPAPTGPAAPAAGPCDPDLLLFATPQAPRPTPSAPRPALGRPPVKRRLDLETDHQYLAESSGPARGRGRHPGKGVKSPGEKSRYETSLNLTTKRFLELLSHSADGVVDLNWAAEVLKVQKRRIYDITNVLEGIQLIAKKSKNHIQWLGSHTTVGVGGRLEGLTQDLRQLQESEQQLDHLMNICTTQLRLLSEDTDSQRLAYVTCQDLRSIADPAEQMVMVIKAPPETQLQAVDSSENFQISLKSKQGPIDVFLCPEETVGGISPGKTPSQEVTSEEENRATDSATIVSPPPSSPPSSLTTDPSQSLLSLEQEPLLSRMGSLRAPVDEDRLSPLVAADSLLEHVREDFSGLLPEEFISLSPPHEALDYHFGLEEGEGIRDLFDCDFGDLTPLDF
# How it was run: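 First, HepG2 cells were transfected with reporter transcription units. Next, they were dosed for 24 h. Then RNA was isolated, converted to cDNA, PCR-amplified, FAM-labeled, HpaI-digested and analyzed by capillary electrophoresis.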
# [19] = ATG_FoxO_CIS: Attagene CIS-FACTORIAL HepG2 Assay for human Forkhead box O (FoxO) (AID 2282943); conditions: HepG2 Attagene cis-reporter, FoxO element, mRNA; actives raise or lower the signal
# How it was run: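 24 h chemical exposure, HepG2 with transient cis-MRTU transfection. RNA extraction, oligo(dT) RT, reporter-specific PCR, primer-extension labelling, HpaI digestion, CE fragment analysis; bidirectional fit, DMSO baseline.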
# [20] = molecular target: Aryl hydrocarbon receptor (Homo sapiens) (UniProt P35869); test: ATG_Ahr_CIS: Attagene CIS-FACTORIAL HepG2 Assay for human Aryl Hydrocarbon Receptor (Ahr) (AID 2282930); conditions: HepG2 AhR cis-factorial reporter transcription; actives raise or lower the signal
# Chain of Aryl hydrocarbon receptor (Homo sapiens) (P35869 whole entry, looked up): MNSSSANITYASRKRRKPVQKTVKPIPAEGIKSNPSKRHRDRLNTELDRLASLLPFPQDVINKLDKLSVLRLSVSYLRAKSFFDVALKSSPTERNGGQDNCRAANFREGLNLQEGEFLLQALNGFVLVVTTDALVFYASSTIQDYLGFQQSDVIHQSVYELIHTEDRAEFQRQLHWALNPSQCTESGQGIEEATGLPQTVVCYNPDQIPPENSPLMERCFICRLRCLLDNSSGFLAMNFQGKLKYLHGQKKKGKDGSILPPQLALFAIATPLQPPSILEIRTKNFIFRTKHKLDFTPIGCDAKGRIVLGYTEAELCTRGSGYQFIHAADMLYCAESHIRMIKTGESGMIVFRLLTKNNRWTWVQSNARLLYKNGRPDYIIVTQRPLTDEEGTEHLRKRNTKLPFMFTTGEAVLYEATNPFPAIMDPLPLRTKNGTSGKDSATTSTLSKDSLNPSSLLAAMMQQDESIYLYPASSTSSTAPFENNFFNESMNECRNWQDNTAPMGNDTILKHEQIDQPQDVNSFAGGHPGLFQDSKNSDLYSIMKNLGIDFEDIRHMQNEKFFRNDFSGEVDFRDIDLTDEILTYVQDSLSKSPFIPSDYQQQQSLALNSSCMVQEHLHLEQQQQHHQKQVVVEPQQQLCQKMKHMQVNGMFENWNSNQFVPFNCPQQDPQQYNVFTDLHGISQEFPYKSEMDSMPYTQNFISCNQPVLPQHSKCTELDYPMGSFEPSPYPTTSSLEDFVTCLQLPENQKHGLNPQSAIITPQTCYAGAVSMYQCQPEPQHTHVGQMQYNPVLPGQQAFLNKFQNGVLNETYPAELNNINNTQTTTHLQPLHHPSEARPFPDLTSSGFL
# How it was run: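 Following 24 h of chemical dosing, transfected HepG2 liver cells with cis-driven reporter units were lysed for RNA; reporter mRNA was quantified via RT-PCR and capillary electrophoresis, and responses fitted bidirectionally from DMSO.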
smiles,measurement,setting,value
C=CC(C)(CCC=C(C)C)OC(C)=O (stereo not drawn),outcome,[1],inactive
same,outcome,[2],inactive
same,outcome,[3],inactive
same,outcome,[4],inactive
same,outcome,[5],inactive
same,outcome,[6],inactive
same,outcome,[7],inactive
same,outcome,[8],inactive
same,outcome,[9],inactive
same,outcome,[10],inactive
same,outcome,[11],inactive
same,outcome,[12],inactive
same,outcome,[13],inactive
same,outcome,[14],inactive
same,outcome,[15],inactive
same,outcome,[16],inactive
same,outcome,[17],inactive
FC(F)(F)C1(F)C(F)(F)C(F)(F)C(F)(F)C1(F)F,outcome,[1],inactive
same,outcome,[2],inactive
same,outcome,[3],inactive
same,outcome,[4],inactive
same,outcome,[5],inactive
same,outcome,[6],inactive
same,outcome,[7],inactive
same,outcome,[18],inactive
same,outcome,[8],inactive
same,outcome,[9],inactive
same,outcome,[10],inactive
same,outcome,[11],inactive
same,outcome,[12],inactive
same,outcome,[13],inactive
same,outcome,[14],inactive
same,outcome,[19],inactive
same,outcome,[15],inactive
same,outcome,[16],inactive
same,outcome,[17],inactive
CC(=O)Nc1ccc(O)cc1,outcome,[1],inactive
same,outcome,[2],inactive
same,outcome,[3],inactive
same,outcome,[20],inactive
same,outcome,[4],inactive
same,outcome,[5],inactive
same,outcome,[6],inactive
same,outcome,[8],inactive
same,outcome,[9],inactive
same,outcome,[10],inactive
same,outcome,[11],inactive
same,outcome,[13],inactive
same,outcome,[14],inactive
same,outcome,[19],inactive
same,outcome,[15],inactive
same,outcome,[16],inactive
O=C(CCCN1CCC(O)(c2ccc(Cl)cc2)CC1)c1ccc(F)cc1,outcome,[1],inactive
same,AC50,[2],49.7 µM (active)
same,outcome,[3],inactive
same,outcome,[20],inactive
same,AC50,[4],60.1 µM (active)
same,outcome,[6],inactive
same,outcome,[18],inactive
same,AC50,[8],22 µM (active)
same,outcome,[9],inactive
same,AC50,[10],33.4 µM (active)
same,outcome,[11],inactive
same,outcome,[13],inactive
same,outcome,[14],inactive
same,AC50,[19],52.7 µM (active)
same,AC50,[15],52.8 µM (active)
same,outcome,[16],inactive
